Active and inactive are the calls of the source.
What was measured:
[1] = E. coli DRC41 culture turbidity changes, primary screen, E. coli filamentation inducer project, strain DRC41, OD650, 48 h (AID 1152);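 further: E. coli MC1000 strain DRC41 lacking acrAB efflux pump and sulA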; settings: E. coli DRC41 (acrAB sulA), higher = more signal, called active from +8 up or from −8 down
[2] = small-molecule binders of probe aLefty1, primary screen, biochemical, small-molecule microarray, 635/667 nm fluorescence (AID 1153); settings: higher = more signal;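 further: score merges spot fluorescence with signal-to-noise ratio from the scanned slide images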
[3] = PSAC antagonists in infected red cells, primary screen, cell-based, P. falciparum Indochina, OD700, 1 h (AID 1154); settings: P. falciparum Indochina infected RBC osmotic lysis, higher = more signal, called active from +8 up or from −8 down
[4] = PSAC antagonists in infected red cells, primary screen, cell-based, P. falciparum Indochina, OD700, 2 h (AID 1155);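 further: lysis reports solute entry through the parasite surface anion channel PSAC; channel blockers reduce lysis of infected cells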; settings: P. falciparum Indochina infected erythrocytes, osmotic lysis OD700; higher = more signal, called active from +8 up or from −8 down
[5] = osmotic lysis modulators in infected erythrocytes, primary screen, PSAC antagonist project, cell-based, P. falciparum Indochina, OD700, 3 h (AID 1156); settings: higher = more signal, called active from +8 up or from −8 down
[6] = PSAC antagonists in infected red cells, primary screen, cell-based, P. falciparum Indochina, OD700, 18 h (AID 1157); settings: P. falciparum Indochina infected erythrocytes, osmotic lysis OD700, 18 h; higher = more signal, called active from +8 up or from −8 down
[7] = modulators of S6 phosphorylation in cells, primary screen, cell-based, A549, cytoblot, luminescence, serum-stimulated (AID 1158); settings: A549 phospho-S6 cytoblot, 5 h, higher = more signal;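 further: serum-stimulated A549 lung adenocarcinoma cells; signal is phosphorylated S6 detected by cytoblot immunostaining with HRP secondary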
[8] = target: NADPH oxidase 2 (Homo sapiens) (UniProt P04839); test: NOX2-dependent H2O2 signal modulators, primary screen, NOX inhibitor project, cell-based, HEK293-NOX2, PMA-stimulated, Amplex Red fluorescence (AID 1159); settings: 45 min, higher = more signal, called active from +8 up or from −8 down; further: test concentration not given here
Sequence of NADPH oxidase 2 (Homo sapiens) (P04839 whole entry, looked up): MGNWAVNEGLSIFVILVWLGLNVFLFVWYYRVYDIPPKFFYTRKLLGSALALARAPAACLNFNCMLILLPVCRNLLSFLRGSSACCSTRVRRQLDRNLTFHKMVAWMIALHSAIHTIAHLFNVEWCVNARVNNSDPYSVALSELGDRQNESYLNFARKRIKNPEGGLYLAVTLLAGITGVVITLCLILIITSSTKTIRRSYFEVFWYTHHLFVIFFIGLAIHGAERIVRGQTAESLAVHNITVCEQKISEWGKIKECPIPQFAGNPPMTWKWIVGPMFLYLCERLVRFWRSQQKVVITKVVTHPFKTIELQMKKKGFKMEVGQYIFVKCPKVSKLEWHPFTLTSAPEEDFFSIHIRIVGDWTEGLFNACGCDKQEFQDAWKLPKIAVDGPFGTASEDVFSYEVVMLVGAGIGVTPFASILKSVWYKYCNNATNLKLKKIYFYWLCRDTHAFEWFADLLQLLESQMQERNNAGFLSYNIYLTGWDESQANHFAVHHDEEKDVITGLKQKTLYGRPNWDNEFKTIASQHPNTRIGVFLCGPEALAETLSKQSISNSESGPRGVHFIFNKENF

[9] = target: NADPH oxidase 4 (Homo sapiens) (UniProt Q9NPH5); test: NOX4-dependent H2O2 signal modulators, primary screen, NOX inhibitor project, cell-based, HEK293-NOX4, tetracycline-induced, Amplex Red fluorescence (AID 1160); settings: 45 min, higher = more signal, called active from +8 up or from −8 down
Sequence of NADPH oxidase 4 (Homo sapiens) (Q9NPH5 whole entry, looked up): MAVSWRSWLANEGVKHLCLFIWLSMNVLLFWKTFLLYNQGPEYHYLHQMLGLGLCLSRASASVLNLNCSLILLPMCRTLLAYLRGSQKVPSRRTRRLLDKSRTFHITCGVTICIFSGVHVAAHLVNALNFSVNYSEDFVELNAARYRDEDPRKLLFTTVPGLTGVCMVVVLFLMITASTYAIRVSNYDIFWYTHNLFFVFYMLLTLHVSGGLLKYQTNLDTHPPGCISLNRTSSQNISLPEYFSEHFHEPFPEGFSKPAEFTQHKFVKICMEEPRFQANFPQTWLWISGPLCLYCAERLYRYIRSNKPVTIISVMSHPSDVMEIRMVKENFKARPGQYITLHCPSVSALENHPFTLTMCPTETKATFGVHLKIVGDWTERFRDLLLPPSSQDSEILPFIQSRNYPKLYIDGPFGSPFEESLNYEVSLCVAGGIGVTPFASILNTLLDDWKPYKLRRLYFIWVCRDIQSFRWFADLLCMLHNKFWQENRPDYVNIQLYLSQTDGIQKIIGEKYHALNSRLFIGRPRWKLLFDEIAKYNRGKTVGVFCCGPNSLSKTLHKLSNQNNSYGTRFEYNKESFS

[10] = target: NADPH oxidase 5 (Homo sapiens) (UniProt Q96PH1); test: NOX5-dependent H2O2 signal modulators, primary screen, NOX inhibitor project, cell-based, HEK293-NOX5, Amplex Red fluorescence (AID 1161); settings: HEK293-NOX5, ionomycin, 45 min, higher = more signal
Sequence of NADPH oxidase 5 (Homo sapiens) (Q96PH1 whole entry, looked up): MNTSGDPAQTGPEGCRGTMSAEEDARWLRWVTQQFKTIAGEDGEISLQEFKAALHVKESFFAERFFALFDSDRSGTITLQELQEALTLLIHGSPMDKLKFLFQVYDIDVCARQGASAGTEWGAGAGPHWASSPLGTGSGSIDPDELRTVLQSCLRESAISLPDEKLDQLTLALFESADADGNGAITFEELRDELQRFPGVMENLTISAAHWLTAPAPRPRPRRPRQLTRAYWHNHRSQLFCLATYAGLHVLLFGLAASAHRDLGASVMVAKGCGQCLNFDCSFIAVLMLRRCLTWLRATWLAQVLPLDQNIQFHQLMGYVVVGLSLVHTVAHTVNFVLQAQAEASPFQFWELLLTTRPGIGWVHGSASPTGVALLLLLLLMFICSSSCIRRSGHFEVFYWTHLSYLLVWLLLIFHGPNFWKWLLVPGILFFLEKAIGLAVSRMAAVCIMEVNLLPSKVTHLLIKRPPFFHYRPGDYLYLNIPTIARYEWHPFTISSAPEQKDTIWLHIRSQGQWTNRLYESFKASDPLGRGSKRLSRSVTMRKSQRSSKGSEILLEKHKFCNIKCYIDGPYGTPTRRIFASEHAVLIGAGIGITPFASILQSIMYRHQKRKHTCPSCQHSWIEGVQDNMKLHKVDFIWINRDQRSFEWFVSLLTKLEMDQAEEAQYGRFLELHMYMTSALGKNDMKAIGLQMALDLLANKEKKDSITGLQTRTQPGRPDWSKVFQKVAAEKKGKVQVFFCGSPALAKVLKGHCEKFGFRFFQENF

[11] = A549 cell viability effects, profiling panel, calcein-AM fluorescence, 48 h, basal (AID 1162); settings: higher = more signal; further: test concentration not given here
[12] = adipocyte viability effects, profiling panel, cell-based, 3T3-L1 adipocytes, calcein-AM fluorescence, 48 h, basal (AID 1163); settings: 3T3-L1 adipocytes viability, higher = more signal; further: test concentration not given here
[13] = HepG2 cell viability effects, profiling panel, calcein-AM fluorescence, 48 h, basal (AID 1164); settings: higher = more signal; further: test concentration not given here
[14] = MM1S cell viability effects, profiling panel, calcein-AM fluorescence, 48 h, basal (AID 1165); settings: higher = more signal;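 further: viability of MM1S multiple myeloma cells under basal unstimulated conditions; test concentration not given here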
[15] = basal RPMI8226 viability, no added stimulus, profiling panel, cell-based, calcein-AM fluorescence, 48 h, PK04 Diversity Set (AID 1166); settings: RPMI8226 myeloma viability, higher = more signal;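 further: cells grown under basal conditions without added stimulus; test concentration not given here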
[16] = basal HepG2 mitochondrial membrane potential changes, profiling panel, cell-based, JC-1 fluorescence, 24 h, 100 nL compound (AID 1167); settings: higher = more signal; further: test concentration not given here
[17] = basal 3T3-L1 adipocyte mitochondrial potential changes, profiling panel, cell-based, JC-1 fluorescence, 3T3-L1 adipocytes, 24 h, 100 nL compound (AID 1168); settings: JC-1 mitochondrial fluorescence, higher = more signal, called active from +8 up or from −8 down; further: test concentration not given here
[18] = basal RPMI8226 mitochondrial membrane potential changes, profiling panel, cell-based, JC-1 fluorescence, 24 h, 100 nL compound (AID 1169); settings: RPMI8226 myeloma, JC-1 mitochondrial potential fluorescence, higher = more signal; further: test concentration not given here
[19] = basal MM1S mitochondrial membrane potential changes, profiling panel, cell-based, JC-1 fluorescence, 24 h, 100 nL compound (AID 1170); settings: higher = more signal; further: test concentration not given here
[20] = A549 lung cancer cell viability effects, profiling panel, resazurin fluorescence, 24 h, PK04 Diversity Set (AID 1171); settings: higher = more signal, called active from +8 up or from −8 down; further: test concentration not given here

SMILES | z-score [1] | composite z-score [2] | z-score [3] | z-score [4] | z-score [5] | z-score [6] | z-score [7] | z-score [8] | z-score [9] | z-score [10] | z-score [11] | z-score [12] | z-score [13] | z-score [14] | z-score [15] | z-score [16] | z-score [17] | z-score [18] | z-score [19] | z-score [20]
C=CC[C@]12N=C(c3ccc(OCCCO)cc3)O[C@H]1c1ccccc1N(C)C2=O | -0.0028 (inactive) | 1.11 | 31.9 (active) | 31.8 (active) | 4.16 (inactive) | 3.07 (inactive) | 0.289 | -2.49 (inactive) | -0.582 (inactive) | -1.8 | -1.3 | 0.614 | -0.593 | -1.14 | -3.83 | 0.422 | -0.427 (inactive) | -1.17 | 0.203 | -1.12 (inactive)
O=C1OC[C@@H](c2ccccc2)N2CC(/C=C/c3ccccc3)=CC12 (stereo not given in full) | -0.107 (inactive) | -0.469 | 18.1 (active) | 3.85 (inactive) | 2.22 (inactive) | 1.55 (inactive) | -0.126 | 0.724 (inactive) | -0.598 (inactive) | 0.967 | -0.488 | -0.125 | -0.255 | -0.0482 | -0.267 | -0.251 | 0.291 (inactive) | -0.306 | 0.00388 | 1.05 (inactive)
CCCNC(=O)[C@@]1(c2ccc([N+](=O)[O-])cc2)CC(=O)N(C2CCCCC2)[C@@H]1c1ccc(CO)cc1I | -0.123 (inactive) | 0.317 | 19.3 (active) | 3.4 (inactive) | 3.38 (inactive) | 0.722 (inactive) | -0.275 | 1.02 (inactive) | 0.187 (inactive) | 1.16 | -0.165 | -0.599 | -0.451 | -3.22 | -1.01 | 0.22 | -1.13 (inactive) | -0.677 | -1.11 | 0.72 (inactive)
C=CC1c2cc(O)c(OC)cc2CCN1Cc1sc2ccccc2c1Cl (stereo not given) | -1.38 (inactive) | 0.268 | 17.9 (active) | 5.17 (inactive) | -0.604 (inactive) | 1.41 (inactive) | -0.248 | -4.21 (inactive) | -2.48 (inactive) | -2.08 | -4.28 | 0.155 | -4.42 | -3.24 | -4.45 | -3.08 | -0.224 (inactive) | -0.811 | -0.358 | -0.784 (inactive)
C=C1C2CC3C(=C4C(CO[C@@H]4[C@H]4CCCN4S(=O)(=O)c4ccccc4[N+](=O)[O-])C4C(=O)N(C)C(=O)C34)CC2C(=O)N1C (stereo not given in full) | -0.523 (inactive) | -0.147 | 4.07 (inactive) | 0.0975 (inactive) | -0.513 (inactive) | -0.0387 (inactive) | 0.0973 | 0.228 (inactive) | 0.569 (inactive) | 0.751 | -0.704 | 0.332 | -0.0708 | -3.31 | -1.28 | -1.83 | -0.543 (inactive) | 0.485 | -0.347 | -0.123 (inactive)
CC=CC(O)C1C=CC2C(=O)N(c3ccccc3)C(=O)C2N1Nc1ccccc1 (stereo not given) | 0.509 (inactive) | 0.135 | 5.52 (inactive) | 1.17 (inactive) | 0.419 (inactive) | 1.17 (inactive) | -0.959 | 0.209 (inactive) | -4.28 (inactive) | -2.42 | 1.04 | -0.511 | 1.05 | 0.214 | -0.279 | -0.222 | 0.243 (inactive) | -0.866 | -0.749 | 0.0599 (inactive)
CC(C)C(O)C1C=CC2C(=O)N(C)C(=O)C2N1N(c1ccccc1)c1ccccc1 (stereo not given) | -0.573 (inactive) | 0.213 | 0.321 (inactive) | 0.167 (inactive) | -0.255 (inactive) | 1.05 (inactive) | -1.38 | -0.71 (inactive) | -0.583 (inactive) | -0.828 | -0.659 | -1.24 | 0.689 | 0.0007 | 0.0729 | -0.0204 | -0.291 (inactive) | -0.286 | -0.387 | -0.391 (inactive)
O=C(NC1CC1)[C@@H]1c2ccccc2C(=O)N(Cc2ccccc2)[C@H]1c1ccc(CO)cc1 | 0.651 (inactive) | 0.0191 | 2.58 (inactive) | 0.258 (inactive) | 1.38 (inactive) | 0.0604 (inactive) | 0.666 | -0.962 (inactive) | 0.623 (inactive) | -1.52 | 1.3 | -0.429 | 1.46 | 0.293 | 0.217 | 2.33 | 1.07 (inactive) | 0.135 | -0.319 | 0.139 (inactive)
COCCCNC(=O)[C@@]1(Sc2ccc(C)cc2)CC(=O)N(C2Cc3ccccc3C2)[C@@H]1c1ccc(CO)cc1I | -0.713 (inactive) | -0.0366 | 4.51 (inactive) | 0.427 (inactive) | -0.23 (inactive) | -0.0133 (inactive) | 0.224 | 2.2 (inactive) | -1.15 (inactive) | 1.23 | -0.126 | -0.175 | -0.65 | -2.45 | -2.27 | -0.188 | -0.0568 (inactive) | -0.294 | -1.34 | -0.3 (inactive)
CC(=O)NCCCC[C@@H]1NC(=O)[C@@H]2C[C@H](C(=O)O)[C@H](c3ccc(O)cc3)N2C1=O | 0.139 (inactive) | 0.202 | 1.15 (inactive) | 0.508 (inactive) | 1.08 (inactive) | 0.275 (inactive) | -0.544 | 1.03 (inactive) | -1.04 (inactive) | 0.422 | 0.0665 | 0.384 | -0.552 | 0.421 | -0.105 | -1.14 | -0.352 (inactive) | 0.667 | 0.237 | -0.179 (inactive)
C=CCNC(=O)[C@H]1[C@@H]2C(=O)O[C@@H](c3ccccc3)[C@@H](c3ccccc3)N2[C@@H](c2ccccc2OCCO)[C@]12C(=O)N(C(=O)OCCOC)c1ccc(C#CC3=CCCCC3)cc12 | 0.687 (inactive) | 0.944 | 2.75 (inactive) | 1.32 (inactive) | -0.032 (inactive) | 0.725 (inactive) | -0.321 | 2.28 (inactive) | -0.678 (inactive) | 1.58 | -1.51 | 0.963 | -0.882 | -3.35 | -3.88 | 0.215 | 1.06 (inactive) | -0.924 | -1.49 | -1.02 (inactive)
Cc1ccc(S[C@]2(C(=O)NC(C)C)CC(=O)N(C3Cc4ccccc4C3)[C@@H]2c2ccc(CO)cc2I)cc1 | 0.135 (inactive) | -0.788 | 8.47 (active) | 1.39 (inactive) | 1.67 (inactive) | 0.13 (inactive) | -0.086 | 1.87 (inactive) | -1.89 (inactive) | 1.23 | 0.6 | -0.345 | 0.425 | -1.7 | -1.29 | 0.221 | -0.277 (inactive) | -0.697 | -2.19 | -0.526 (inactive)
CC(=O)n1cc(C(O)C2C=CC3C(=O)N(Cc4ccccc4)C(=O)C3N2n2cnnc2)c2ccccc21 (stereo not given) | -1.32 (inactive) | -0.0867 | 8.09 (active) | 2.31 (inactive) | 0.927 (inactive) | 1 (inactive) | -0.386 | -0.0716 (inactive) | -0.738 (inactive) | -0.392 | -0.919 | -0.0245 | -0.392 | -1.12 | 0.125 | -1.07 | -0.623 (inactive) | 0.563 | -0.321 | -0.756 (inactive)

From PubChem BioAssay
